# Assay outcomes: PubChem, National Center for Advancing Translational Sciences (NCATS)
# D1 antag: human D1 dopamine receptor antagonism. P21728. HEK293 TREx D1 cells, calcium flux, dopamine EC80; hits give low values. activity change, negative = inhibition, % at 10 µM. actives 3.2% (n = 360,000). AID 504652; in the data active = activity change below about -30%; also: % is scaled to controls: 0 for no effect and ±100 for the full control effect
#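 Tetracycline-induced HEK293 T-REx cells with force-coupled D1 receptor were loaded with a no-wash calcium dye. Compound was added after a 10 s baseline and read kinetically for 180 s; EC80 dopamine was then added and calcium flux followed another 180 s.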
# LDHA inh: inhibitors of human lactate dehydrogenase A; P00338; purified LDHA, NADH/diaphorase-resazurin fluorescence; hits give low values; activity change, % (values are at about 110 or 230 µM); actives 0.15% (n = 480,000); AID 1347041; in the data active = activity change below about -30%; inconclusive = mostly about -25% to -30%;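 also: plate controls were DMSO wells for no effect and wells without enzyme for full effect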
#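 Enzyme activity of human lactate dehydrogenase 5 (2 nM; 0.06 mM NADH, 0.2 mM pyruvate, 5 min, RT) is measured via a resazurin/diaphorase fluorescence readout of residual NADH.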
# TRHR enhancer: allosteric enhancers of human TRH receptor | TRHR cells, fluo-8 calcium fluorescence, EC20 TRH enhancement | AID 493056 | enhancement, % at 2 µM | actives 0.66% (n = 360,000); in the data active = enhancement above about 30%; also: 0% is about no effect
# Target sequence (P34981 whole entry, looked up): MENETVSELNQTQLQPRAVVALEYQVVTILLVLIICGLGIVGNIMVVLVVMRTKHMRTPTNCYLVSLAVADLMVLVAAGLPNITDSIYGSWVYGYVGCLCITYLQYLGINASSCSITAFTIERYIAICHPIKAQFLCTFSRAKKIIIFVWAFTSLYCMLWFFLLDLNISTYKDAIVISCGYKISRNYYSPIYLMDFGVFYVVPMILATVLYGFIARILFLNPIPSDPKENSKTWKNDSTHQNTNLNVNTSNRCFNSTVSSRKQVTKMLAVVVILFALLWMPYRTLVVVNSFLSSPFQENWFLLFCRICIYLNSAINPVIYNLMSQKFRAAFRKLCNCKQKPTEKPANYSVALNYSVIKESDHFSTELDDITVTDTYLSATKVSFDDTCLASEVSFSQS
#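 Enhancer read-out: after compound pinning and an initial kinetic agonist-mode read, an EC20 of TRH (10 nM final) was injected and fluo-8 calcium signal (Ex 480/Em 530) followed at 1 s/cycle for 100 cycles in TRHR-expressing cells.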
# D1 PAM: potentiators of human D1 dopamine receptor | P21728 | HEK293 TREx D1 cells, calcium flux, dopamine EC20 potentiation | potentiation, % at 10 µM | actives 0.036% (n = 360,000); in the data active = potentiation above about 30%; also: 0% is about no effect
# D1 agonist: human D1 receptor agonism; P21728; HEK293 T-REx D1 cells, calcium flux, agonist mode; activation, % at 2 µM; actives 1% (n = 360,000); AID 504660; also: 0% is about no effect
#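 Inducible HEK293 T-REx D1 cells, force-coupled to calcium signalling, were plated at 4000 cells/well with tetracycline and held overnight at 30 C. After no-wash calcium dye loading, compound-evoked calcium rise over 180 s flagged agonists.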
# TRHR agonist: agonists of human TRH receptor; AID 493084; activation, % at 2 µM; actives 0.18% (n = 360,000); TRHR cells, calcium flux fluo-8, FDSS agonist mode; P34981; also: 0% is about no effect
#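 Fluo-8-loaded TRHR cells; 10 s baseline, compound added, kinetic Ca2+ fluorescence read 1/s, agonist mode.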
# Numbers without * were called inactive; ? = inconclusive; / = no result given; ! = not confirmed by another sample. Shown are actives, neighbours in structure and some others; about 3.6% of the full set was active somewhere. Rule as the data show it, unless noted: active = activation above about 30%; inactive = the rest.
SMILES,D1 antag,LDHA inh,TRHR enhancer,D1 PAM,D1 agonist,TRHR agonist
COc1ccc(NC(=O)CC2C(=O)N(c3ccc(C)cc3)C(=O)N2Cc2ccc3c(c2)OCO3)cc1 (stereo not drawn),-8,2,3,-1,8,-1
CC1CCN(C2CCN(S(=O)(=O)c3ccc(F)cc3)CC2)CC1,-33*,?,-3,2,0,0
CC(C)(C)c1ccc(C(=O)NC(Nc2ccc3ccccc3c2)C(Cl)(Cl)Cl)cc1 (stereo not drawn),/,26,/,/,/,/
Fc1ccccc1CNCCCSc1nnnn1-c1ccccc1,-9,-4,6,0,6,0
CCOc1ccc(CN2CCC(Cc3ccccc3)CC2)cc1,-31*,-13,-3,-2,6,0
Cc1cc(F)ccc1NC(=O)C12CC3CC(CC(C3)C1)C2,/,4,/,/,/,/
COc1ccc(C(=O)C2CCCN(Cc3cn[nH]c3-c3ccccc3)C2)cc1OC (stereo not drawn),-31*,-4,-4,-6,5,0
COCCn1c(=NC(=O)c2ccc3c(c2)OCCO3)sc2cc(NC(C)=O)ccc21,-8,-3,-8,-3,-1,0
COc1ccc(NC(=O)c2sc3nc4c(c(-c5ccc(OC)cc5)c3c2N)C(=O)CC(C)(C)C4)cc1,-36*,-3,3,-4,12,0
COc1ccc(C(=O)NCCSc2c(C)[nH]c3ccccc23)cc1,-24,4,-2,0,7,0
COc1ccc(F)cc1C(=O)/C=C/c1cccc(C#N)c1,/,-1,/,/,/,/
CN(C)c1ccc(/C=C(\C#N)C(=O)Nc2nc3c(s2)CCN(Cc2ccccc2)C3)cc1,-19,-3,-6,-1,68*,23
O=C(Nc1ccc(F)cc1)c1ccc2c(Cl)c3c(nc2c1)CCCC3,/,4,/,/,/,/
C/C(=N\Nc1ccc(Br)cc1)c1ccc2c(c1)Cc1ccccc1-2,/,9,/,/,/,/
Cc1cc(C)c(S(=O)(=O)N2CCN(C)CC2)cc1Br,/,2,/,/,/,/
CC(C)NC(=S)N/N=C/c1cc(Br)ccc1O,-58*,-3,2,-9,15,0
CN(C)c1ccc(NC(=O)CCc2ncc(-c3ccc(Cl)cc3)o2)cc1,/,1,/,/,/,/
Cc1ccc(-c2csc(-c3nc(-c4ccc(C)cc4C)cs3)n2)cc1,/,5,/,/,/,/
CC(C)(C)c1[nH]nc2c1[C@@H](c1ccccc1C(F)(F)F)C(C#N)=C(N)O2,/,-6,/,/,/,/
O=C1CC(c2cccs2)c2ccc3ccccc3c2N1 (stereo not drawn),-28,0,3,-2,1,-1
Cc1ccc(C)c(S(=O)(=O)N2CCN(C(=O)c3ccc(OCc4c(C)noc4C)cc3)CC2)c1,-31*,-1,11,-1,10,0
O=C(CSc1n[nH]c(=O)n1C1CC1)c1ccc2c(c1)OCCO2,-1,-1,-1,-2,13,-1
COc1ccccc1N1CCN(C(=O)c2ccccc2NC(=O)Cn2c(C)cc(C)c(C#N)c2=O)CC1,/,22,/,/,/,/
Cc1ccc2nc(/C(C#N)=C/c3cn[nH]c3-c3ccc(F)cc3)[nH]c2c1,-45*,-3,-6,-1,1,0
COc1ccc2c(c1)C(C)=CC(C)(C)N2S(=O)(=O)c1ccc(Br)cc1,-30*,2,-10,-2,2,0
SMILES,D1 antag,LDHA inh,TRHR enhancer,D1 PAM,D1 agonist,TRHR agonist
Oc1cccc(/C=N\Nc2nncc(-c3ccccc3)n2)c1,-37*,-12,3,2,2,-1
CC[C@@H]1C=C(C)C[C@H](C)C[C@H](OC)[C@H]2O[C@@](O)(C(=O)C(=O)N3CCCC[C@H]3C(=O)O[C@H](/C(C)=C/[C@@H]3CC[C@@H](O)[C@H](OC)C3)[C@H](C)[C@@H](O)CC1=O)[C@H](C)C[C@@H]2OC,-4,/,-11,-1,32*,1
Cc1cc(=O)oc2cc(NC(=O)C(C)N3C(=O)C4CCCCC4C3=O)ccc12 (stereo not drawn),-43*,-1,4,-3,2,0
Cc1c(NC(=O)Nc2ccc3c(c2)OCO3)cccc1[N+](=O)[O-],-44*,5,-1,-10,14,1
CNC(=S)NNC(=O)C(Sc1ccccc1)c1ccccc1 (stereo not drawn),/,-32*,/,/,/,/
COc1ccc(C2C=C(c3ccc(F)cc3)Nc3nc(-c4ccc(Cl)cc4)nn32)cc1 (stereo not drawn),9,1,7,-4,38*,-1
Cc1c(/C=N\NC(=O)C2COc3ccc(C(C)(C)C)cc3O2)c2ccccc2n1C (stereo not drawn),-86*,-9,-24,-12,-1,1
Cc1ccc(S(=O)(=O)N2CCN(Cc3cc(=O)oc4cc(O)c(Cl)cc34)CC2)cc1,/,0,/,/,/,/
CCOC(=O)C1CCN(C(=O)Cn2nc(CC)n3c(cc4occc43)c2=O)CC1,-33*,-1,-7,2,5,0
Cc1ccc(-c2ccc(=O)n(Cc3ccc(Cl)cc3)n2)cc1S(=O)(=O)N1CCCC1,/,2,/,/,/,/
CCOC(=O)Nc1ccc2c(CN3CCC(C(=O)OCC)CC3)cc(=O)oc2c1,/,7,/,/,/,/
O=C(Oc1ccc2c(c1)OCO2)C12CC3CC(CC(C3)C1)C2,9,-1,-10,7,2,-1
Cc1ccc2nc(-c3ccc(C)s3)cc(C(=O)NCc3ccccn3)c2c1,/,11,/,/,/,/
O=C(CSC1=NC(=O)C(c2ccccc2)C(=O)N1)Nc1cccc(Cl)c1 (stereo not drawn),-33*,-20,-1,-10,1,0
C/C=C/c1ccc(OCCN2CCc3ccccc3C2)c(OC)c1,-24,-8,-2,-14,-1,-1
N#Cc1cc2c(nc1SCc1ccccc1)CCCCC2,5,-1,8,-2,12,0
CCn1c(SCC(=O)NCc2cccs2)nnc1-c1ccc2c(c1)OCCCO2,/,4,/,/,/,/
O=C(OCc1ccccc1)c1cc(Cl)c[nH]1,/,-7,/,/,/,/
CC(C)C(NC(=O)Cn1cnc2c1c(=O)n(C)c(=O)n2C)c1ccccc1 (stereo not drawn),/,-3,/,/,/,/
COc1ccc(CNC(=O)c2ccc3c(c2)NC(=O)C(C)S3)cc1 (stereo not drawn),-13,2,36*,-1,0,0
Cc1ccc(C(=O)NCCC(=O)N2CCOCC2)cc1,-37*,-5,1,-5,1,1
COc1ccccc1C(=O)Nc1ccc(S(=O)(=O)Nc2nccs2)cc1,-31*,-7,1,/,4,1
O=[N+]([O-])c1ccc(CN2CCCCCC2)cc1,10,-5,13,-3,6,0
Nc1nccnc1C(=O)NCCNC(=O)c1ccccc1,/,0,/,/,/,/
Cc1ccc(N(CC(=O)NC2CCCC2)C(=O)CCCC(=O)Nc2ccccn2)cc1C,-46*,-4,3,-7,1,-2
